CYP2C19 inhib: blockers of cytochrome P450 2C19 activity – biochemical, luminescence, ADME assay, primary screen; P33261; CYP2C19 Supersomes, luciferin-H EGE luminescence, 30 min; inhibition, % at 5 µM; 21% of 96,000 active;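 active = CYP2C19 inhibition above a set limit at 5 µM in the primary screen, cut at about 50% in these data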
CYP2C19 act: human CYP2C19 activators, primary screen, biochemical, luminescence | recombinant CYP2C19, luciferin-H EGE luminescence; active compounds read high; 0 = fully inhibited enzyme, 1 = untreated enzyme | activation factor at 5 µM | 96,000 tested, under 10 active | AID 1025, 2008;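 active = activation factor of at least 2 at 5 µM in the primary screen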
DAT uptake mod: changed hDAT dopamine uptake under cocaine IC80, either direction, primary screen, cocaine antagonist project, cell-based, LLC-PK1 hDAT, [14C]-dopamine uptake, MLSMR; Sodium-dependent dopamine transporter (Homo sapiens), Q01959; AID 449768, 2010; LLC-PK1 hDAT cells, [14C]-dopamine uptake with cocaine IC80; actives deviate in either direction; 1.3% of 110,000 active; B-score at 10 µM;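 active = Z score or B-score, a plate-position-corrected score, falls beyond the plate's 99.7% confidence bounds, in either direction; inactive = both scores lie inside the 99.7% bounds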
D1 mod: D1 CRE-luciferase signal change, two-sided – cell-based, HEK293 D1, dopamine EC30, D1 allosteric modulator project, primary screen | B-score at 10 µM | D(1A) dopamine receptor (Homo sapiens), P21728 | AID 641, 2007 | 5.9% of 58,000 active | dopamine EC30 potentiation; actives deviate in either direction;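 active = luminescence count or its row- and column-corrected plate score outside the 99.7% band of the plate's sample wells, on either side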
CYP2C9 inh: blockers of cytochrome P450 2C9 activity – biochemical, luminescence, ADME assay, primary screen | AID 777, 2007 | 20% of 96,000 active | P11712 | CYP2C9 Supersomes, luciferin-H conversion | inhibition, % at 5 µM;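 active = blocking of liver enzyme CYP2C9 beyond about 50% at 5 µM, limit read from the data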
Target sequence (P11712 whole entry, looked up): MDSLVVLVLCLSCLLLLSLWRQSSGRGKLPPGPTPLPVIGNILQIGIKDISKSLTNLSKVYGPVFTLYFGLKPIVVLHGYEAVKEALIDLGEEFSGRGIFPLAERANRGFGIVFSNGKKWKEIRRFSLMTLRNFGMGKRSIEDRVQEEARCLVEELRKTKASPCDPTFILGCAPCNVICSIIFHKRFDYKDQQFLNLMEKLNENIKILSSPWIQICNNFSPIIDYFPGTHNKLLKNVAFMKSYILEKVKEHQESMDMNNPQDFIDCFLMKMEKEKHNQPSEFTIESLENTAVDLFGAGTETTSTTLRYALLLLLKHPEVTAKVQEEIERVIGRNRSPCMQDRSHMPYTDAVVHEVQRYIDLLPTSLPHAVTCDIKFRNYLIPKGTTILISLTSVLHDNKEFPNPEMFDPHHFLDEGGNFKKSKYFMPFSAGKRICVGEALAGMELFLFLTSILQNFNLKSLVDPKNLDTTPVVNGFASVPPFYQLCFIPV
CYP2C9 activ: human CYP2C9 activators, primary screen, biochemical, luminescence; recombinant CYP2C9, luciferin-H conversion; active compounds read high; factor 1 = untreated enzyme, 0 = blocked; activation factor at 5 µM; 1.4% of 96,000 active; AID 1024, 2008;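 active = activation factor of 2 or more for CYP2C9 at a 5 µM dose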
Each line names hits and unclear results; the compound was inactive in the other large screens. Rows were chosen to be rich in hits. Some 28% of all compounds tested hit in one or more screens of this group.

CSc1sc(C(=O)O)c2c1C(=O)CC(C)(C)C2	none (no result: CYP2C19 inhib, CYP2C19 act, D1 mod, CYP2C9 inh, CYP2C9 activ)
COC(=O)COc1ccc(S(=O)(=O)NCc2ccco2)cc1	CYP2C19 inhib 60
CNS(=O)(=O)c1cccc(C(=O)OCC(=O)c2cc(C)n(-c3ccc4c(c3)OCO4)c2C)c1	CYP2C19 inhib 61.8, CYP2C9 inh 67.6
Clc1ccc(CSc2nnnn2-c2ccc3c(c2)OCO3)c(Cl)c1	CYP2C19 inhib 89, CYP2C9 inh 88 (no result: D1 mod)
Cc1cccc(NCN2C(=O)c3ccccc3C2=O)c1	none (no result: D1 mod)
Cc1nn(Cc2ccc([N+](=O)[O-])cc2)c(=O)n1N(C)c1ncc(C(F)(F)F)cc1Cl	none (no result: D1 mod)
COc1ccc(Cl)cc1NC(=O)CSc1nnc(Cn2c(=O)sc3ccccc32)n1C	none (no result: CYP2C19 inhib, CYP2C19 act, D1 mod, CYP2C9 inh, CYP2C9 activ)
CCOc1ccc(NS(=O)(=O)c2ccc(OC)c(C)c2)cc1	CYP2C19 inhib 93.2, CYP2C9 inh 91.8 (no result: D1 mod)
O=C(Nc1ccc(N2CCOCC2)cc1)c1ccc2nc(-c3ccco3)c(-c3ccco3)nc2c1	none
CC1(C)C(N(O)C(=O)Nc2ccc(Cl)cc2)N(c2ccc(Cl)cc2)C(=O)N1CC(=O)NN (stereo not drawn)	none (no result: D1 mod)
Cc1nn(C)c(C)c1NC(=O)CCSc1nc(-c2ccco2)cc(C(F)(F)F)n1	CYP2C9 inh 59.9
Cc1ccc(CCNC(=O)C2CCN(C(=O)c3sccc3-n3cccc3)CC2)cc1	none
O=C(Cc1ccccc1)Nn1cnc2ccccc21	none
CCOc1cc(C2NC(=O)NC(C)=C2C(=O)NCc2ccccc2)c(Cl)cc1O (stereo not drawn)	none (no result: D1 mod)
CN1CCc2nc(SCC(=O)Nc3ccc(F)cc3)c(C#N)cc2C1	CYP2C19 inhib 90, CYP2C9 inh 75
COC(=O)c1ccc2c(=O)n(CCN3CCOCC3)c(=S)[nH]c2c1	none
Cn1c(C(=O)NCCN2CCN(c3ccccc3F)CC2)cc2c(=O)n(C)c3ccccc3c21	D1 mod -3.7 (no result: DAT uptake mod)
COCC(=O)N(C)C1(c2nnnn2CCOC(=O)Nc2cccc3ccccc23)CCCC1	none
Cc1c(S(=O)(=O)N2CCN(C(c3ccccc3)c3ccccc3)CC2)c(=O)n(C)c(=O)n1C	none (no result: D1 mod)
COc1ccc(CCNC(=O)CCS(=O)(=O)c2ccc(C)cc2)cc1OC	none (no result: D1 mod)
O=C1OCC(CO)(CO)N=C1NNc1cc(Cl)ccc1Cl	CYP2C19 inhib 77, CYP2C9 inh 56 (no result: D1 mod)
COc1ccc(OC)c(/C=N/NC(=O)CC2C(=O)NN=C2C)c1 (stereo not drawn)	none (no result: D1 mod)
CCCn1nc(CC(=O)OCC)c2ccccc2c1=O	none (no result: D1 mod)
N#CC(Nc1ccccc1)c1ccccc1OCc1ccccc1 (stereo not drawn)	CYP2C19 inhib 86, CYP2C9 inh 89 (no result: D1 mod)
CCOc1ccc(-n2ccnc2SCC(=O)Nc2nnc(C)s2)cc1	none
Oc1ccccc1/C=N/Nc1nccnc1Cl	CYP2C19 inhib 72.4 (no result: D1 mod)
O=c1ccn(CCOc2ccc(Cl)cc2)c(=O)[nH]1	CYP2C19 inhib 59
N#Cc1c(-c2ccccc2)cc(-c2ccccc2)nc1SCc1nnc(-c2ccccc2)o1	CYP2C9 inh 70.1 (no result: D1 mod)
COc1cc(CNCc2ccco2)ccc1OCc1ccccc1	CYP2C19 inhib 52 (no result: D1 mod)
COc1cc(CNCCc2c[nH]c3ccccc23)ccc1OCc1ccc(F)cc1	CYP2C19 inhib 62.7, DAT uptake mod 4.35 (no result: D1 mod)
O=C1c2ccccc2C(Nc2ccc(-c3nc4ccccc4[nH]3)cc2)N1Cc1ccco1 (stereo not drawn)	CYP2C19 inhib 73, CYP2C9 inh 87
CCN(CC)C(=O)c1ccc(CS(=O)(=O)c2ccc(OC)cc2)o1	none (no result: CYP2C19 inhib, CYP2C19 act, CYP2C9 inh, CYP2C9 activ)
O=C(c1ccc2c(c1)OCCO2)N(c1ccccn1)C1CCCCC1	CYP2C9 inh 52
COc1ccc(Cn2c3nc4ccccc4nc3c3c(=O)n(Cc4ccco4)cnc32)cc1	CYP2C9 inh 62 (no result: DAT uptake mod)
CCCCC(c1nnnn1CS(=O)(=O)c1ccc(C)cc1)N1CCN(c2ccccc2)CC1 (stereo not drawn)	CYP2C19 inhib 65, CYP2C9 inh 69
CCOC(=O)c1sc(NC(=O)CSc2nnc3c4ccccc4n(CC)c3n2)nc1C	none (no result: CYP2C19 inhib, CYP2C19 act, DAT uptake mod, CYP2C9 inh, CYP2C9 activ)
COc1ccc(CCn2nnc(-c3ccc(NC(C)=O)c(Cl)c3)n2)cc1	none (no result: CYP2C19 inhib, CYP2C19 act, D1 mod, CYP2C9 inh, CYP2C9 activ)
COc1ccc(-n2c(Cc3cccn3C)nnc2SCC(=O)NCC2CCCO2)cc1 (stereo not drawn)	none
CCOC(=O)N1CCC(N2Cc3cccc(C(=O)NCc4ccc(OC)cc4)c3C2=O)CC1	none (no result: CYP2C19 inhib, CYP2C19 act, DAT uptake mod, CYP2C9 inh, CYP2C9 activ)
CCC(=O)N(CC(=O)Nc1sc(C)c(C)c1C(N)=O)C1CCCCC1	none (no result: D1 mod)
CC1(C)Cc2ccccc2-c2nnc(SCC(=O)N3CCc4ccccc43)n21	CYP2C9 inh 53.2
O=C(c1ccc(C(F)(F)F)cc1)c1c[nH]c(C(=O)NCCCn2ccnc2)c1	CYP2C19 inhib 95, CYP2C9 inh 88 (no result: D1 mod)
O=C(CNC(=O)c1ccc(Cl)cc1)NCCCn1ccnc1	CYP2C19 inhib 85.2, CYP2C9 inh 79.4
Cc1ccc(-c2ccc(=O)n(CC(=O)Nc3cccc(C(=O)N4CCN(C)CC4)c3)n2)cc1	none
CCn1c(SCC(=O)Nc2cc(C)on2)nnc1-c1ccncc1	CYP2C19 inhib 73
CCOC(=O)c1cc(NC(=O)CSc2nnc(CN3CCOCC3)n2C)ccc1Cl	DAT uptake mod -8.9 (no result: CYP2C19 inhib, CYP2C19 act, D1 mod, CYP2C9 inh, CYP2C9 activ)
Cc1cccc(N2CCN(C(=O)c3ccc4ncsc4c3)CC2)c1C	CYP2C19 inhib 66.1, DAT uptake mod 2.46 (no result: D1 mod)
Cc1ccc(N2C(=O)C3ON(c4ccccc4)C(c4ccncc4)C3C2=O)cc1 (stereo not drawn)	CYP2C19 inhib 99.9, CYP2C9 inh 96.7 (no result: D1 mod)
Cc1nc2ncnn2c(C)c1Cc1ccc(Cl)cc1F	none (no result: CYP2C19 inhib, CYP2C19 act, DAT uptake mod, CYP2C9 inh, CYP2C9 activ)
CCc1nc2oc3ccccc3c(=O)c2c(=O)n1-c1ccccc1	none
CN(C)CC(C)(C)CNS(=O)(=O)c1ccc(Cl)c(Cl)c1	CYP2C19 inhib 83, CYP2C9 inh 50 (no result: D1 mod)
COC(=O)C1C2C=CC(C3CC23)C1C(=O)OCC(=O)c1ccc(OC)cc1 (stereo not drawn)	CYP2C19 inhib 83 (no result: D1 mod)
O=C(CCS(=O)(=O)Cc1ccccc1)Nc1nc2c(s1)CCCC2	none
Cc1cccc(NC(=O)N2CCCC2C(=O)NCc2cccs2)c1 (stereo not drawn)	none (no result: D1 mod)
CC(NC(=O)c1cccc(C(F)(F)F)c1)C1CCCO1 (stereo not drawn)	none
COC(=O)c1cccc(S(=O)(=O)N2CCC(C)CC2)c1	CYP2C19 inhib 55
CC(C)(C)n1nc2c(c1NC(=O)COc1ccc3ccccc3c1)CS(=O)(=O)C2	none (no result: D1 mod)

High-throughput results deposited in PubChem by several laboratories.
